According to PubChem BioAssay (Tox21):
Results filed as inconclusive are left out. Calls of active or inactive are those of the source. Unless noted, calls come from the whole dose curve; as a rule, active = well fitted curve in the direction sought with a large enough effect in the repeat runs; inconclusive = weak or mixed curves; inactive = no such curve, though single readings can be large; an effect the other way counts as inactive or inconclusive.

How the values were obtained:
[1] = qHTS assay to identify small molecule antagonists of the estrogen receptor alpha (ER-alpha) signaling pathway using the BG1 cell line in the presence of 0.1 nM 17-beta-estradiol - cell viability counter screen (AID 1259241); note: nearly all actives have a fitted effect of over 40% in size
Procedure, shortened: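 VM7Luc4E2 cells (endogenous ER-alpha, 4×ERE-luciferase), hormone-starved 5 days in charcoal-stripped FBS, were treated with compounds plus 0.1 nM 17beta-estradiol for 22 hr at 37C; viability read in same wells as CellTiter-Fluor live-cell protease fluorescence.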

[2] = qHTS assay to identify small molecule antagonists of the androgen receptor (AR) signaling pathway using the MDA cell line in the presence of 0.5 nM R1881 - cell viability counter screen (AID 1259242); note: nearly all actives have a fitted effect of over 45% in size
Procedure, shortened: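 Concentration-response screen of compounds for toxicity in MDA-kb2 reporter cells: 16 hr at 37C with 0.5 nM R1881, endpoint live-cell protease fluorescence measured in the reporter wells.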

[3] = target: Estrogen receptor (Homo sapiens) (UniProt P03372); assay: qHTS assay to identify small molecule antagonists of the estrogen receptor alpha (ER-alpha) signaling pathway using the BG1 cell line in the presence of 0.1 nM 17-beta-estradiol (AID 1259244); note: nearly all actives have a fitted effect of over 50% in size; note: potency is the fitted concentration of half-maximal effect
Procedure, shortened: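 Compounds were tested against 0.1 nM (final) 17beta-estradiol in VM7Luc4E2 cells, which express full-length ER-alpha and an ERE-luciferase reporter; luminescence was recorded following 22 h exposure.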

[4] = qHTS assay to identify small molecule phospholipidosis (PLD) inducers (AID 1259344; active = well fitted curve in the direction sought with a large enough effect; an effect the other way counts as inactive or inconclusive)
Procedure, shortened: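 After 4 h attachment on collagen I, HepG2 cells were dosed with compound alongside LipidTOX Red, kept 24 h at 37 C, fixed, and imaged for lamellar phospholipid pits.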

[5] = qHTS assay to identify small molecule HDAC inhibitors (AID 1259364); note: potency is the fitted concentration of half-maximal effect;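 note: wild-type HCT-116 cells with endogenous class I/II HDAC activity; nearly all actives have a fitted effect of over 45% in size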; for activity change, negative = inhibition: top concentration of the series differs between compounds
Procedure, shortened: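 Screening used wild-type human colon HCT-116 cells incubated overnight, dosed with compounds for 2 hours, and assayed with a homogeneous luminogenic HDAC I/II reagent for 30 minutes at room temperature.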

[6] = qHTS assay to identify small molecule HDAC inhibitors - cell viability counter screen (AID 1259365); note: series mostly up to about 92 µM; nearly all actives have a fitted effect of over 50% in size
Procedure, shortened: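 Wild-type HCT-116 cells were seeded at 1,500 per well, incubated overnight at 37 C, then exposed to compounds in DMSO for 2hr. Viability was read by CellTiter-Glo luminescence after 30min at room temperature.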

[7] = qHTS assay to identify small molecule agonists of the sonic hedgehog signaling (Shh) pathway (AID 1259368; calls by dose curve; note: series mostly up to about 92 µM; nearly all actives have a fitted effect of over 15% in size)
Procedure, shortened: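 Hedgehog pathway agonism scored by increased firefly luciferase luminescence in 3T3Gli1-Luc cells treated 24 hr at 37 C; detection used a 30 min room-temperature reagent incubation.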

[8] = target: Estrogen receptor beta (Homo sapiens) (UniProt Q92731); assay: qHTS assay to identify small molecule agonists of the estrogen receptor beta (ER-beta) signaling pathway (AID 1259377; active = well fitted activation curve with a large enough effect in the signal ratio in the repeat runs, not every such curve was filed as active; the % refers to the signal ratio)
Procedure, shortened: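 ER-beta-UAS-bla HEK293T (GripTite) cells carrying a UAS-driven beta-lactamase reporter, in medium with 2% charcoal-stripped FBS, were exposed to compounds for 16 hr at 37C; LiveBLAzer B/G FRET substrate was then added and fluorescence read after 2 hours at room temperature.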

[9] = qHTS assay to identify small molecule agonists of the androgen receptor (AR) signaling pathway in the presence of an antagonist - cell viability counter screen (AID 1259379);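 note: MDA-kb2 human breast cancer cells carrying an MMTV luciferase reporter; series mostly up to about 92 µM; nearly all actives have a fitted effect of over 25% in size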
Procedure, shortened: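 MDA-kb2 viability measured by CellTiter-Fluor fluorescence in the same wells as the luciferase signal; nilutamide 3.0uM final; 15-point compound titration; 16 hr at 37C.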

[10] = qHTS assay to identify small molecule antagonists of the estrogen receptor beta (ER-beta) signaling pathway - cell viability counter screen (AID 1259382); note: series mostly up to about 92 µM; nearly all actives have a fitted effect of over 55% in size
Procedure, shortened: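 Readout: luminescence, CellTiter-Glo, same wells as bla assay. System: ER-beta-UAS-bla GripTite HEK293T, 2% charcoal-stripped FBS. Exposure: compounds plus 1nM 17-beta-estradiol, 16 hr, 37C.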

[11] = target: Estrogen receptor (Homo sapiens) (UniProt P03372); assay: qHTS assay to identify small molecule agonists of the estrogen receptor alpha (ER-alpha) signaling pathway in the presence of an antagonist (AID 1259383; calls by dose curve; note: top concentration of the series differs between compounds; nearly all actives have a fitted effect of over 15% in size)
Procedure, shortened: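 Quantitative HTS confirmation: compounds titrated at 15 concentrations onto estrogen-deprived VM7Luc4E2 cells carrying a four-ERE luciferase construct, with ICI-182,780 present at 10.0nM final. Signal is luminescence after 22hr exposure.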

[12] = qHTS assay to identify small molecule agonists of the sonic hedgehog signaling (Shh) pathway - cell viability counter screen (AID 1259366); note: nearly all actives have a fitted effect of over 50% in size
Procedure, shortened: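 NIH/3T3-derived 3T3 Gli1-Luc cells (stable Gli1-responsive firefly luciferase reporter) were seeded, rested 4 hr at 37 C/5% CO2, then exposed to compounds in DMSO for 24 hr; viability was read by CellTiter-Fluor fluorescence in the same wells.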

[13] = qHTS assay to identify small molecule antagonists of the sonic hedgehog signaling (Shh) pathway (AID 1259369; calls by dose curve; note: nearly all actives have a fitted effect of over 45% in size)
Procedure, shortened: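 NIH/3T3 stable Gli1-Luc clone, 2,000 cells/well, 4hr settle; cpd + conditioned medium 24hr; Luc reagent 30min RT; luminescence.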

[14] = qHTS assay to identify small molecule agonists of the estrogen receptor beta (ER-beta) signaling pathway - cell viability counter screen (AID 1259380); note: nearly all actives have a fitted effect of over 30% in size
Procedure, shortened: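 Measured: luminescence from CellTiter-Glo after 30 min at room temperature, added to wells already read for the LiveBLAzer FRET reporter (2 hr substrate); ER-beta-UAS-bla HEK293T cells had 16 hr compound treatment at 37C, 5% CO2.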

[15] = qHTS assay to identify small molecule agonists or antagonists of the thyroid stimulating hormone receptor (TSHR) signaling pathway - wild type cell line counter screen (AID 1259384; calls by dose curve)
Procedure, shortened: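 Wild-type HEK293 cells were plated 18 h at 37 C/5% CO2, pin-dosed with compound plus Ro20-1724 medium, held 30 min at room temperature, then given cAMP-d2 and anti-cAMP-cryptate; fluorescence was read after 1 h. Fifteen concentrations, triplicate.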

[16] = target: Thyrotropin receptor (Homo sapiens) (UniProt P16473); assay: qHTS assay to identify small molecule antagonists of the thyroid stimulating hormone receptor (TSHR) signaling pathway (AID 1259385; calls by dose curve; note: nearly all actives have a fitted effect of over 20% in size)
Procedure, shortened: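 TSHR-HEK293 cells were plated and held 18 h at 37C/5% CO2, then given compound plus Ro20-1724 and stimulated with TSH at 1.5 ng/mL final. After 30 min at room temperature, cAMP was detected with cAMP-d2/anti-cAMP-cryptate (1 h) by fluorescence.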

[17] = qHTS assay to identify small molecule antagonists of the sonic hedgehog signaling (Shh) pathway - cell viability counter screen (AID 1259367); note: nearly all actives have a fitted effect of over 55% in size
Procedure, shortened: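 Conditioned medium drove Shh signaling in 3T3 Gli1-Luc cells exposed to compounds at 37C and 5% CO2. Viability was determined from CellTiter-Fluor fluorescence, with reagent incubated 1 hr after 23 hr of treatment.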

[18] = target: Estrogen receptor beta (Homo sapiens) (UniProt Q92731); assay: qHTS assay to identify small molecule antagonists of the estrogen receptor beta (ER-beta) signaling pathway (AID 1259378; active = well fitted inhibition curve with a large enough effect in the signal ratio in the repeat runs, not every such curve was filed as active; the % refers to the signal ratio)
Procedure, shortened: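 ER-beta-UAS-bla HEK293T (GripTite) cells in 2% charcoal-stripped FBS medium were preincubated 6 hr at 37C, dosed with compound, then stimulated with 1 nM E2 (final) for 16 hr; beta-lactamase reporter read by B/G FRET fluorescence after 2 hr substrate loading.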
% is set by controls: 0 for no effect and ±100 for the full control effect.

Sequence of Estrogen receptor (Homo sapiens) (P03372 whole entry, looked up): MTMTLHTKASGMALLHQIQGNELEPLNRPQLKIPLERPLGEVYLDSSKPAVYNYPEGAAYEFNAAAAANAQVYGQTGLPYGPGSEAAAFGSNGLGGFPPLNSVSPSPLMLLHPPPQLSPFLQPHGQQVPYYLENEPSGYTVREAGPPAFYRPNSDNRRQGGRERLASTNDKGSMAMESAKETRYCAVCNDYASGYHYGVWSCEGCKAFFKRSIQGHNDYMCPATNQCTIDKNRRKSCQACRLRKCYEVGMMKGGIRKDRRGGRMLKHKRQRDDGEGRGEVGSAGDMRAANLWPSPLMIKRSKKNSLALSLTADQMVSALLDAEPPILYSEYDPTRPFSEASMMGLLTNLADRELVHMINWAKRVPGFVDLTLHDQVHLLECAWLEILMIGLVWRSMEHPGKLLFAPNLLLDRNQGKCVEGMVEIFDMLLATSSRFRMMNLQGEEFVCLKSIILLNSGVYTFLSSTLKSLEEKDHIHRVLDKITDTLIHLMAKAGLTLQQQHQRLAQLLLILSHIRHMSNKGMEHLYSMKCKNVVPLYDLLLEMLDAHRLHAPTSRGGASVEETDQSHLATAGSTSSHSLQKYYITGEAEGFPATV
Sequence of Thyrotropin receptor (Homo sapiens) (P16473 whole entry, looked up): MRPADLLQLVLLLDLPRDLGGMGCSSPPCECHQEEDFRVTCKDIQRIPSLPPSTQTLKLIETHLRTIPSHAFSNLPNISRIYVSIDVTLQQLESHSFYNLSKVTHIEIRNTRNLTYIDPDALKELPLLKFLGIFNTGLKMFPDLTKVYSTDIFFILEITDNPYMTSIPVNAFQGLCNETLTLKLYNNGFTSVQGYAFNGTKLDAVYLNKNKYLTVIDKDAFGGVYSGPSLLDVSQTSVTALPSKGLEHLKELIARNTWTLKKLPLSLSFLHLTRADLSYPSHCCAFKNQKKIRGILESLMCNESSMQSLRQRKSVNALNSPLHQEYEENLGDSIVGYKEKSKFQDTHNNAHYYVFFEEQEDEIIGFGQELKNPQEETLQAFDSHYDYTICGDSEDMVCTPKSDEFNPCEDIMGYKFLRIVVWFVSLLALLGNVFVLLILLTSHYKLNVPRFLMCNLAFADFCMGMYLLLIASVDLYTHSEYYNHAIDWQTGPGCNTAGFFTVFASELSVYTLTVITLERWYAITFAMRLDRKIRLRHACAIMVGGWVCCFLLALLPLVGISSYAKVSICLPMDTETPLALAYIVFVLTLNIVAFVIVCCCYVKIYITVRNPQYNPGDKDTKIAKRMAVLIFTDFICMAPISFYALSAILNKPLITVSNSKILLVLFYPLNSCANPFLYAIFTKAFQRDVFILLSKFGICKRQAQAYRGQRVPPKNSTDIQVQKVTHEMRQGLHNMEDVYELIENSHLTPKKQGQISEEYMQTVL
Sequence of Estrogen receptor beta (Homo sapiens) (Q92731 whole entry, looked up): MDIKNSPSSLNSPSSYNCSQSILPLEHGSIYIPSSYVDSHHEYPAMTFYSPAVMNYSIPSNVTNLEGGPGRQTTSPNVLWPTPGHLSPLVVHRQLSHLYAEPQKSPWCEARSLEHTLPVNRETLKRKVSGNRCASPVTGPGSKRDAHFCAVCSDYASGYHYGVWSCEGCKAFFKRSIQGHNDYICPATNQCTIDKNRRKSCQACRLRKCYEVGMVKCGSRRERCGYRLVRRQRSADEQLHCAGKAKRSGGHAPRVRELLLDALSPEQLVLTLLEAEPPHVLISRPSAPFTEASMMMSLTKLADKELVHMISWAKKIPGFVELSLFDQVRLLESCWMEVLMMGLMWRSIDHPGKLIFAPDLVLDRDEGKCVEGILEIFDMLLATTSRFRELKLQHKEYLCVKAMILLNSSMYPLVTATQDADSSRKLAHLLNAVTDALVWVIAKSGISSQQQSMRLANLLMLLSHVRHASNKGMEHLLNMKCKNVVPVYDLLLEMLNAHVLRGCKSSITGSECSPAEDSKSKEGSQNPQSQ

CCc1cc2c(s1)-n1c(C)nnc1CN=C2c1ccccc1Cl
inactive: outcome [1] | outcome [2] | PLD induction [4] -2.33% [at 1.53 µM] | Potency [5] | outcome [6] | outcome [7] | outcome [8] | Potency [9] | Potency [10] | Potency [11]
active: Potency [3] 18.8 µM

Cc1nnc2n1-c1sc(CCC(=O)N3CCOCC3)cc1C(c1ccccc1Cl)=NC2
inactive: outcome [1] | outcome [2] | Potency [3] | outcome [4] | Potency [5] | outcome [6] | Potency [12] | outcome [7] | Potency [13] | Potency [9] | Potency [14] | Potency [10] | Potency [11] | Potency [15] | Potency [16]

CCC1(c2ccccc2)C(=O)NC(=O)NC1=O
inactive: outcome [1] | outcome [2] | Potency [3] | outcome [4] | Potency [5] | outcome [6] | Potency [12] | Potency [17] | outcome [7] | Potency [13] | outcome [8] | Potency [18] | Potency [9] | Potency [14] | Potency [10] | Potency [11] | Potency [15] | Potency [16]

Cc1ncc(CNC(=O)N(CCCl)N=O)c(N)n1
inactive: outcome [1] | outcome [2] | Potency [3] | outcome [4] | Potency [5] | Potency [12] | Potency [17] | outcome [7] | Potency [13] | Potency [9] | Potency [10] | Potency [11] | Potency [15] | Potency [16]

CCS(=O)(=O)C(C)(C)S(=O)(=O)CC
inactive: outcome [1] | outcome [2] | Potency [3] | outcome [4] | Potency [5] | outcome [6] | Potency [12] | outcome [7] | Potency [18] | Potency [9] | Potency [10] | Potency [11] | Potency [15] | Potency [16]

C[C@@H]1CN(C2CCC(C#N)(c3ccc(F)cc3)CC2)CC[C@]1(C(=O)O)c1ccccc1 (stereo partly specified)
inactive: outcome [1] | outcome [2] | Potency [3] | outcome [4] | Potency [5] | outcome [6] | Potency [12] | Potency [17] | Potency [13] | Potency [18] | Potency [9] | Potency [11] | Potency [15]

CC(CCc1ccccc1)NC(C)C(O)c1ccc(O)cc1 (stereo unspecified)
inactive: outcome [1] | outcome [2] | Potency [3] | outcome [4] | Potency [5] | outcome [6] | Potency [12] | Potency [17] | Potency [13] | Potency [9] | Potency [10] | Potency [11] | Potency [15] | Potency [16]

O=C1c2ccccc2C(=O)c2ccccc21
inactive: activity change, negative = cytotoxicity [1] 0.424% [at 19 µM] | viability change, negative = cytotoxic [2] 3.34% [at 19 µM] | activity change, negative = inhibition [3] 34.1% [at 19 µM] | outcome [4] | activity change, negative = cytotoxicity [6] -0.295% [at 19 µM] | viability change, negative = cytotoxic [12] 1.77% [at 19 µM] | viability change, negative = cytotoxic [17] -0.095% [at 19 µM] | activation [8] 1.09% [at 19 µM] | activity, negative = inhibition [18] 0.94% [at 19 µM] | activity change, negative = cytotoxicity [9] -1.61% [at 19 µM] | activity change, negative = cytotoxicity [10] -0.678% [at 19 µM] | activation [11] 5.54% [at 19 µM] | cAMP activity change [15] -4.84% [at 18.9 µM, stronger effect = higher value]
active: Potency [5] 3.66 µM

Cc1ncsc1CCCl
inactive: outcome [1] | outcome [2] | Potency [3] | outcome [4] | Potency [5] | outcome [6] | Potency [12] | Potency [17] | outcome [7] | Potency [13] | outcome [8] | Potency [18] | Potency [9] | Potency [14] | Potency [10] | Potency [11] | Potency [15] | Potency [16]
